Assay outcomes (PubChem BioAssay)
Sampled rows, rich in hits. Any-hit rate of the full collection: about 14%.
HCV inhibitor: qHTS Assay for Inhibitors of Hepatitis C Virus (HCV) | Huh7.5.1 HCVcc-Cre infection, luciferase reporter, 44 h | Potency, µM (titrated, usually from 41.8 µM), inactives show top-dose activity change, negative = inhibition, most hits filed as inhibitors | 340,000 compounds, 3.4% hits; note: potency is the fitted concentration of half-maximal effect
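Infectious HCV cell culture screen: compound-treated cells (1,000/well, pre-plated 4 h) are infected with HCVcc-Cre at roughly 0.5 moi and grown 44 h. Infection is quantified by luciferase signal after 15 min substrate incubation at room temperature.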
Pf growth 48h: Primary qHTS for delayed death inhibitors of the malarial parasite plastid, 48 hour incubation. Potency, µM (top dose mostly 28.7 µM), without a hit: top-dose activity change, negative = inhibition, actives largely listed as inhibitors. P. falciparum luciferase growth in erythrocytes, 48 h. AID 504832, 2011. 310,000 compounds, 5.9% hits; note: potency is the fitted concentration of half-maximal effect
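A one-generation exposure of luciferase-tagged malaria parasites in RPMI 1640/Albumax erythrocyte culture, 37 C and 5% CO2. Inhibition is inferred from decreased luminescence after adding detection reagent.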
Marburg entry inh: qHTS for inhibitors of binding or entry into cells for Marburg Virus | Marburg virus pseudotyped entry inhibition, cell reporter | Potency, µM (titrated, usually from 37.8 µM), without a hit: at the top dose activity change, negative = inhibition, most hits filed as inhibitors | 300,000 compounds, 1.8% hits | AID 540276, 2011; calls by dose curve; tested in HEK293 cells; note: potency is the fitted concentration of half-maximal effect
HCMV inh: qHTS Assay for inhibitors of the human cytomegalovirus (HCMV); HFF cells, HCMV-luciferase reporter, 72 h; active compounds read low; activity change, negative = inhibition, % at 57.5 µM; 410,000 compounds, 4.5% hits; AID 1259415, 2018; in the data active = activity change below about -60%; inconclusive = no clear call, values can overlap the other calls; inactive = above about -39%
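Screen run at 2 compound doses on HFFs infected with reporter HCMV, MOI 1 PFU/cell. Luciferase activity from cell lysates at 72 h post infection gave inhibition relative to buffer-only and Salinomycin wells.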
Lassa entry inh: qHTS for Inhibitors of binding or entry into cells for Lassa Virus; AID 540256, 2011; 300,000 compounds, 1.2% hits; Lassa virus pseudotype entry inhibition, cell reporter; Potency, µM (titrated, usually from 37.9 µM), for the others: at the top dose activity change, negative = inhibition, actives largely listed as inhibitors; calls by dose curve; tested in HEK293 cells; note: potency is the fitted concentration of half-maximal effect; nearly all actives have a fitted effect of over 50% in size
Pf growth 96h: Primary qHTS for delayed death inhibitors of the malarial parasite plastid, 96 hour incubation | Potency, µM (doses to about 28.7 µM), without a hit: top-dose activity change, negative = inhibition, actives largely listed as inhibitors | P. falciparum luciferase reporter growth, 96 h | 320,000 compounds, 6.9% hits | AID 504834, 2011; note: potency is the fitted concentration of half-maximal effect
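Two-generation exposure (96 h) targets delayed-death phenotype. Reporter parasites carrying integrated firefly luciferase, in red cells at 2% hematocrit and 0.05% parasitemia final, kept at 37 C, 5% CO2; luminescence loss indicates inhibition.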
* marks the source's active call; other numbers are inactive results; ? = inconclusive; . = no result given; [ ] = remark or other dose. Unless noted, calls come from the whole dose curve; as a rule, active = well fitted inhibition curve with a large enough effect; inconclusive = small, poorly fitted or top-dose-only effect, or another doubt; inactive = no such curve, though single readings can be large or run the other way. % is set by controls: 0 for no effect and ±100 for the full control effect.

SMILES	HCV inhibitor	Pf growth 48h	Marburg entry inh	HCMV inh	Lassa entry inh	Pf growth 96h
CCOC(=O)C1CCCN(c2ccc(NC(=O)c3snc4c(=O)[nH]cnc34)cc2)C1 (stereo not drawn)	-25%	?	?	-25	-5%	.
CCCCc1c(-c2ccccc2OC)ncn1CCc1cccc(OC)c1	.	.	.	-25	.	.
COCCNC(=O)c1c(N)n(Cc2ccco2)c2nc3ccccc3nc12	-14%	13µM*	-22%	20	1%	13µM*
COc1ccc(-c2nc(-c3ccccc3)c(-c3cc([N+](=O)[O-])ccc3C)[nH]2)cc1O	?	5.2µM*	-30%	-37	?	?
CCCOc1ccc(CN(C(=O)Cc2coc3ccc(CC)cc23)C2CCS(=O)(=O)C2)cc1 (stereo not drawn)	.	.	?	42	-18%[46.1 µM]	.
CCc1cccc(CC)c1NC(=O)C1SC(=Nc2ccccc2C)C(c2nc3ccccc3s2)=C1N (stereo not drawn)	0%	.	?	0	5%	7.4µM*
Cc1nc2ccc(C(=O)NC(C)(C)C)cn2c1N(C)C(=O)CCc1ccccc1	.	.	.	-5	.	.
COC(=O)c1c(Oc2ccc(OC)cc2)nnc(-c2ccccc2)c1-c1ccccc1	.	.	?	-28	?	.
CCn1ccc2cc(S(=O)(=O)N3CCC(C(=O)NCc4ccc(OC)cc4)CC3)ccc21	.	.	.	16	-5%[46.1 µM]	.
COc1ccc(CCNC(=O)c2ccc(Cl)c(S(=O)(=O)N3CCCCCC3)c2)cc1	2.8µM*	?	.	-86*	.	?
CC(c1ccccc1)N1C(=O)C2C3CCC(C3)C2C1=O (stereo not drawn)	5%	32%	?	-21	-3%	?
Cc1cc(N2CCC(N(C)C3CCCC3)CC2)nc2cc(O)ccc12	?	1.9µM*	.	-38	.	-26%
CCOC(=O)c1ccccc1NC(=O)c1c(O)c2ccccc2n(CC)c1=O	5%	-11%	2%	-29	7%	-24%
Cc1c(/C=N/NC(=O)c2cccnc2)c2ccccn2c1C(=O)c1ccc(F)cc1	-1%	9.3µM*	3%	.	0%	5.2µM*
CCCNC(=O)Nc1nc2ccccc2s1	0%	94%	.	20	.	132%
CC(C)(C)c1cc(CCC(=O)NNC(=S)NC(=O)c2ccccc2)cc(C(C)(C)C)c1O	2.8µM*	13µM*	?	.	?	?
Cc1cc(C2(c3ccc(O)c(C)c3)OC(=O)c3ccccc32)ccc1O	25%	-28%	?	-29	-3%	1%
CCCSc1ccc([C@@H]2[C@H]3C(=O)N(CC)C(=O)[C@H]3[C@]3(C(=O)OC)CCCCN23)cc1OC	?	10µM*	.	32	.	12µM*
O=C(CN(CC(=O)Nc1ccc(Br)cc1)CC(=O)Nc1ccc(Br)cc1)Nc1ccc(Br)cc1	.	.	.	-17	.	.
CC(=O)Nc1ccc(Cl)cc1C(=O)c1ccc[nH]1	.	.	.	-18	.	.
COc1ccc(-n2nc(C(=O)N(C)C)nc2-c2ccccc2)cc1	22%	16%	?	9	15%[46.1 µM]	9.3µM*
COCCNC(=O)c1ccc(-n2c(-c3ccccc3)cc3c2CCC(C)C3)cc1 (stereo not drawn)	.	.	.	-101*	3%[46.1 µM]	.
CN1CCN(C2=C(Cl)C(=O)c3ccccc3C2=O)CC1	7.1µM*	.	?	-25	?	.
